# Measurements from PubChem BioAssay (NCATS).
# Values without a mark were called inactive. Records with an inconclusive call do not appear. Entries that show only a call come without a potency. The source made the active and inactive calls. Unless noted, calls follow the shape of the dose curve; as a rule, active = well fitted curve in the direction sought with a large enough effect; inconclusive = small, poorly fitted or top-dose-only effect, or another doubt; inactive = no such curve, though single readings can be large; an effect the other way counts as inactive or inconclusive.
# Tests used:
# [1] = AP1 Signaling Pathway (AID 357; active = well fitted curve in either direction with a large enough effect, not every such curve was filed as active;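 also: ME-180 reporter cells stimulated with EGF at its EC50 level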); settings: ME-180 AP-1-bla reporter, EGF-induced, beta-lactamase ratio, 5 h; at 7.69 µM (top of the series) unless noted
# Method in brief: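 Titration-series screen for positive or negative modulators of EC50 EGF-induced signaling in ME-180 cells carrying an AP-1-driven beta-lactamase reporter. After 5 hours at 37 degrees Celsius, CCF4 460nm/530nm emission ratio gave %Activity; AC50 values derived.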
# [2] = target: Cytochrome P450 1A2 (Homo sapiens) (UniProt P05177); assay: p450-cyp1a2 (AID 410; calls by dose curve; also: potency is read from the fitted curve at half-maximal effect); settings: recombinant CYP1A2, luciferin-ME demethylation, luminescence; series mostly up to 11.4 µM
# Cytochrome P450 1A2 (Homo sapiens), sequence (P05177 whole entry, looked up): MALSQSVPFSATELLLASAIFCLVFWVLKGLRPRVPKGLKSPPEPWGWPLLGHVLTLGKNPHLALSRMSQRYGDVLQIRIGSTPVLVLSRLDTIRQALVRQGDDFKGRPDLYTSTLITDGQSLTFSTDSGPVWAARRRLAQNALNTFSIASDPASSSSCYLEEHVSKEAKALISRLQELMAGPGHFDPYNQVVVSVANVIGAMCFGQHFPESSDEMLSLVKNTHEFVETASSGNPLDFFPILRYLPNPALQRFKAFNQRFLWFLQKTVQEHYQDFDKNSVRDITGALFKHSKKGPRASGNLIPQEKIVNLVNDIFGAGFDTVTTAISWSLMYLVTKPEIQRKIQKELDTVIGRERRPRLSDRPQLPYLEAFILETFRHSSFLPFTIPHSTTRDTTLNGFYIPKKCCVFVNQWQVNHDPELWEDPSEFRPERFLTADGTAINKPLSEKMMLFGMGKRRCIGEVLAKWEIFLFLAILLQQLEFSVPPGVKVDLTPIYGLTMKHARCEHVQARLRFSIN
# Method in brief: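 Luminescent demethylation readout: Luciferin-ME (100uM, equal to Km) turned over by 20nM CYP1A2 for 60 min at room temperature after NADPH regeneration addition, following 10 min compound preincubation. Normalization used 57 uM furafylline as full inhibition.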
# [3] = NFAT Signaling Pathway (AID 444; active = well fitted curve in either direction with a large enough effect, not every such curve was filed as active;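 also: carbachol stimulus at about its EC50 of 1 µM final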); settings: Jurkat NFAT-bla M1, carbachol, beta-lactamase ratio, 5 h; at 7.69 µM (top of the series) unless noted
# Method in brief: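 Read-out: CCF4 FRET ratio (460 nm/530 nm) after 1 h RT dye loading, used for %activity and AC50 from titration series. Cells: Jurkat NFAT-β-lactamase/M1 line, treated with compound plus 1 uM carbachol for 5 h, 37 °C.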
# [4] = Stat Signaling Pathway (AID 446; active = well fitted curve in either direction with a large enough effect, not every such curve was filed as active;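 also: ME-180 cervical cancer cells given 40 pM IL-6 alongside compound; SIE-controlled beta-lactamase reporter measured as 460/530 nm FRET emission ratio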); settings: ME-180 (cervical carcinoma) SIE beta-lactamase reporter, IL-6 stimulated, 5 h; at 7.69 µM (top of the series) unless noted
# Method in brief: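 Normalization used AC90 stimulation (300 pM IL-6) and AC90 inhibition (125 nM pan-JAK inhibitor at 40 pM IL-6). The underlying signal is SIE-driven beta-lactamase in ME-180 cells after 5 h IL-6 exposure with compound.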
# [5] = target: Glucocorticoid receptor (Homo sapiens) (UniProt P04150); assay: GR-GFP Redistribution (AID 450;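 active = compounds whose dose series gives a full or clear partial fitted curve of increased nuclear translocation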; also: potency is read from the fitted curve at half-maximal effect); settings: U2OS GR-GFP nuclear translocation, laser cytometry, 2 h
# Glucocorticoid receptor (Homo sapiens), sequence (P04150 whole entry, looked up, the tested form may be a part): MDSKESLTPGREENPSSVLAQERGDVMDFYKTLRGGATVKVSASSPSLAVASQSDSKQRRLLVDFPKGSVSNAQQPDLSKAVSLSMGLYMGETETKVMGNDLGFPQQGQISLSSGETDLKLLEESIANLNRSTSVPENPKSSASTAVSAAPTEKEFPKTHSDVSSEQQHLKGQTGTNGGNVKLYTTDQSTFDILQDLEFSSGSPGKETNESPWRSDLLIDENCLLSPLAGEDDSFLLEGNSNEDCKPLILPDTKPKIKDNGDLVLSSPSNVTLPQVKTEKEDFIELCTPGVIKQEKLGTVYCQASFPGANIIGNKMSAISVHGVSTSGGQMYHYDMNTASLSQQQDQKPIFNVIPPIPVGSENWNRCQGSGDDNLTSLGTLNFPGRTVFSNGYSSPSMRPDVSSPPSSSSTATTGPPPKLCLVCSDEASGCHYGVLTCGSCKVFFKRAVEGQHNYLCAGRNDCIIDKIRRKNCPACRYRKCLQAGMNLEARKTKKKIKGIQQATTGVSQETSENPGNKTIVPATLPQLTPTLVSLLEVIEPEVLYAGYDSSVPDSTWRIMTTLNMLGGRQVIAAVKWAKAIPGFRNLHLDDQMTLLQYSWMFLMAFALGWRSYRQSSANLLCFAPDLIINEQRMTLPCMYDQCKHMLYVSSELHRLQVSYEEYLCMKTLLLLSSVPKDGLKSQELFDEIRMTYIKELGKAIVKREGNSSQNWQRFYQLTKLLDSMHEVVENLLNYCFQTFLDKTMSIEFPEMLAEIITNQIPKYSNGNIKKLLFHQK
# [6] = target: Glucocorticoid receptor (Homo sapiens) (UniProt P04150); assay: GR-EFC Redistribution (AID 451; calls by dose curve; also: potency is read from the fitted curve at half-maximal effect); settings: CHO-K1 GR-EFC translocation, beta-gal luminescence, 2 h
# Method in brief: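 Translocation of GR-ED fusion to nuclear EA restores b-gal, read by luminescence after 1 h room-temperature detection. Engineered CHO-K1 biosensor cells, 1,000/well, exposed 2 h at 37 C to titrations up to 46 uM final.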
# [7] = target: Mitogen-activated protein kinase 10 (Mus musculus) (UniProt Q61831); assay: JNK3 AlphaScreen Assay (AID 530; active = well fitted curve in either direction with a large enough effect, not every such curve was filed as active;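 also: kinase came from lysate of stimulated human HepG2 cells; signal reports phosphorylation of biotinylated GST-cJun 1-79 at Ser73 with 10 µM ATP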); settings: JNK3 lysate, c-Jun phosphorylation; series mostly up to 11.4 µM
# Method in brief: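 qHTS titrations with 15 min compound pre-incubation before adding ATP (10 uM final). Read-out: AlphaScreen of Ser73-phosphorylated biotin-GST-cJun using HepG2 lysate JNK3 activated by IL-1β and TNFα.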
# [8] = target: 3',5'-cyclic-AMP phosphodiesterase 4B (Homo sapiens) (UniProt Q07343); assay: qHTS Assay for Inhibitors of PDE-IV (AID 607; active = well fitted activation curve with a large enough effect in the main read-out, with a control signal flat, not every such curve was filed as active); settings: HEK293 ACTOne CNG channel cells, membrane potential fluorescence; series mostly up to 22.9 µM
# 3',5'-cyclic-AMP phosphodiesterase 4B (Homo sapiens), sequence (Q07343 whole entry, looked up): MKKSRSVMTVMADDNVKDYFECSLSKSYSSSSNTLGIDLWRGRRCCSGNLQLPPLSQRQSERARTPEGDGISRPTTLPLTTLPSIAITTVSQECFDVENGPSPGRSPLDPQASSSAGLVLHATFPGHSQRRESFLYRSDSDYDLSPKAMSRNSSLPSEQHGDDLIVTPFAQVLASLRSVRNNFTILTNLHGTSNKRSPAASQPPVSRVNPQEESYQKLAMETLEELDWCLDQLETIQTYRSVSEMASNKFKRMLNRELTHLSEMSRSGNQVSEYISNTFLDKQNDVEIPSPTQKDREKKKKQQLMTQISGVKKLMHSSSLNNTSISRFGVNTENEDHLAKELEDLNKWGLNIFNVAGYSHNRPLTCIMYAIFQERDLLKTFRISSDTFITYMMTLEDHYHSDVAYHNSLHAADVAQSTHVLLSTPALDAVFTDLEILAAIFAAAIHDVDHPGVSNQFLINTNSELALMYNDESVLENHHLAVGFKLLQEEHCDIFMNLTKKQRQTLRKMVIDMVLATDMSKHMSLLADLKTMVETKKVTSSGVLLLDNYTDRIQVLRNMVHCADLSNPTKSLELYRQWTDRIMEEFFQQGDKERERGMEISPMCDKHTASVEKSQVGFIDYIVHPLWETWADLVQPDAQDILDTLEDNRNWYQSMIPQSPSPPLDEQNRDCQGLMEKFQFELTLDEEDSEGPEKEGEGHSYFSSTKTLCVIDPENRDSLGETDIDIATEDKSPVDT
# Method in brief: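 HEK293 ACTOne cells with CNG channel (1000/well), endogenous PDE4; membrane potential dye, compounds up to 22.9 uM final. Fluorescence Ex 535/Em 590; RO 20-1724 (100 uM final) as reference.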
# [9] = target: Guanine nucleotide-binding protein G(i) subunit alpha-1 (Homo sapiens) (UniProt P63096); assay: qHTS Assay for Inhibitors of RGS12 GoLoco Motif Activity (Green Fluorophore) (AID 879); settings: Galphai1/FITC-RGS12 GoLoco peptide, fluorescence polarization; series mostly up to 57.1 µM;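 also: negative values mean loss of peptide binding seen as reduced polarization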
# Guanine nucleotide-binding protein G(i) subunit alpha-1 (Homo sapiens), sequence (P63096 whole entry, looked up): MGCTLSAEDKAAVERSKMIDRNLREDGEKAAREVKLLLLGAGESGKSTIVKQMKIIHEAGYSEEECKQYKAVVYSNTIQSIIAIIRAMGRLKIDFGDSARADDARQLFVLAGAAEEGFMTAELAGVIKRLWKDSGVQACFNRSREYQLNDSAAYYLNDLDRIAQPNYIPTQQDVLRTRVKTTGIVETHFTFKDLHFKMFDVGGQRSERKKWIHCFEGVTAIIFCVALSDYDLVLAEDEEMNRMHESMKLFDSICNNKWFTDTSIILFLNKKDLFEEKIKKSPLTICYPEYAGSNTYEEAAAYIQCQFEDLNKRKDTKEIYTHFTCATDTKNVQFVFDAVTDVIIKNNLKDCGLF
# Method in brief: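 A drop in FITC polarization marked displacement of the FITC-tagged RGS12 GoLoco peptide (10 nM) from Gαi1 (50 nM). Compounds were incubated 10 min at room temperature in Tris pH 7.5 buffer containing 150 mM NaCl, 0.1 mM GDP and 0.05% NP40; unlabeled peptide titration served as control.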
# [10] = qHTS Assay for Identification of Small Molecule Agonists for Thrombopoietin (TPO) Signaling Pathway (AID 917); settings: TPO signaling pathway reporter cells, agonist qHTS, stimulated with TPO at its EC50; series mostly up to 38.5 µM
# Method in brief: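 Human TPO receptor–transfected Ba/F3 cells (murine, IL-3-dependent) in IL-3-deficient medium; compounds plus TPO at EC50, 26 pM final; 24 hrs, 37 C; GpIIb-luciferase luminescence after 10 min RT detection.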
# [11] = target: Pyruvate kinase (Leishmania mexicana) (UniProt Q27686); assay: qHTS Validation Assay for Inhibitors of Leishmania Mexicana Pyruvate Kinase (AID 945); settings: purified L. mexicana pyruvate kinase, enzyme activity, E451W mutant enzyme; series mostly up to 57.5 µM
# Pyruvate kinase (Leishmania mexicana), sequence (Q27686 2-499 E452W): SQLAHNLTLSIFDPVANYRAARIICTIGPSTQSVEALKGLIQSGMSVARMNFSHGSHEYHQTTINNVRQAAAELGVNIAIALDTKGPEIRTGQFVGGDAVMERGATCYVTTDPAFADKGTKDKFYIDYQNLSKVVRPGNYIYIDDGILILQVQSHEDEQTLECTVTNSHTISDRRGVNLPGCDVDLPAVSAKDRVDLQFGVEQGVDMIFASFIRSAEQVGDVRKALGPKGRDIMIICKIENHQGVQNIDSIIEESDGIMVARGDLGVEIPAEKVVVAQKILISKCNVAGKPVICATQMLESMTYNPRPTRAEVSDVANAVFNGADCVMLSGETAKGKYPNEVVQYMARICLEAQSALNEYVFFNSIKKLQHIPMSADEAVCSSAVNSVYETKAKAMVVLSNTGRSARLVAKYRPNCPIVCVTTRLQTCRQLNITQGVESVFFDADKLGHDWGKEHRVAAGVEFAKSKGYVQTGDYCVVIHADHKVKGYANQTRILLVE
# Method in brief: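 An endpoint luciferase assay: 0.2 nM LmPYK E451W turns over 0.5 mM PEP with 0.1 mM ADP for 1 h at room temperature, pH 7.2, before PKLight addition. Values are normalized to DMSO-only wells.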
# [12] = target: Pyruvate kinase PKM (Homo sapiens) (UniProt P14618); assay: qHTS Assay for Activators of Human Muscle Pyruvate Kinase (AID 954; active = well fitted curve in the direction sought with a large enough effect, not every such curve was filed as active); settings: purified human muscle pyruvate kinase, luciferase-coupled luminescence, 1 h; series mostly up to 57.5 µM
# Pyruvate kinase PKM (Homo sapiens), sequence (P14618 whole entry, looked up): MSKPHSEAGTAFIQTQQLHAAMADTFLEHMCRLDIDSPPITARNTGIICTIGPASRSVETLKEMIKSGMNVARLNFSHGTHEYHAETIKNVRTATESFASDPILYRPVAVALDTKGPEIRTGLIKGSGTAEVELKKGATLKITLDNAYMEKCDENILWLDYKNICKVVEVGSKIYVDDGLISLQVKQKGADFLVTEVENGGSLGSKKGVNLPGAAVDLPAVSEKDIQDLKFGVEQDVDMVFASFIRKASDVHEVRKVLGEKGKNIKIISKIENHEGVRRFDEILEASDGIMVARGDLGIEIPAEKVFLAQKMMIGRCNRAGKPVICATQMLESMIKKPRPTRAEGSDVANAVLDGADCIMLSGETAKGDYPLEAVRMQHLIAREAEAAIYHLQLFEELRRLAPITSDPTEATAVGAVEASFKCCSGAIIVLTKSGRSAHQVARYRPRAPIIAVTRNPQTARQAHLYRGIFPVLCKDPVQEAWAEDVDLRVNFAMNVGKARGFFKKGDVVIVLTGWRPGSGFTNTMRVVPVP
# Method in brief: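 Compound pinned into substrate mix (0.5 mM PEP, 0.1 mM ADP), then 0.1 nM PKM2 added; 1 h, RT. Stop/detection luciferase reagent added, luminescence read. Normalized to no-inhibition and no-enzyme or reference-inhibitor controls.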
# [13] = target: Alpha-galactosidase A (Homo sapiens) (UniProt P06280); assay: Counterscreen for Glucocerebrosidase Inhibitors: qHTS Assay for Human alpha-Galactosidase at pH 4.5 (AID 992); settings: purified enzyme, fluorogenic substrate; series mostly up to 76.9 µM
# Alpha-galactosidase A (Homo sapiens), sequence (P06280 whole entry, looked up): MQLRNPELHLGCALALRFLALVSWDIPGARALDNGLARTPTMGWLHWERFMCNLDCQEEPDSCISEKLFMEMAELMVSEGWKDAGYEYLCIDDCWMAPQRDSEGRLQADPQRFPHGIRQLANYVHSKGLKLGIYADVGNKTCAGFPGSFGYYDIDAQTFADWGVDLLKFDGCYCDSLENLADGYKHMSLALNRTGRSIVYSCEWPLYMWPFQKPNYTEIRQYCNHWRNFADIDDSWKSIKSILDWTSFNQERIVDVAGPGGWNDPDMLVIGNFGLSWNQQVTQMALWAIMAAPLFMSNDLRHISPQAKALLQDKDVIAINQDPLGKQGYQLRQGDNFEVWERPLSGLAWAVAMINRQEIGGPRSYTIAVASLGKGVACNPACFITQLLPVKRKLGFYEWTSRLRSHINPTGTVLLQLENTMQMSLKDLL
# Method in brief: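 Steps: enzyme (2 nM final), then compound across 0.7 nM to 77 uM, then 80 uM fluorogenic galactopyranoside substrate; incubate 20 min at room temperature; quench at pH 10; measure fluorescence at 365/440 nm.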
# [14] = target: alpha-glucosidase (Oryza sativa, rice) (UniProt Q653V4); assay: Counterscreen for Glucocerebrosidase Inhibitors: qHTS Assay for Rice alpha-Glucosidase at pH 5.0 (AID 997); settings: rice alpha-glucosidase enzyme activity; series mostly up to 76.9 µM
# Method in brief: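 Endpoint fluorogenic assay at pH 5.0: compounds (0.7 nM to 77 uM) titrated against 4 nM rice enzyme and 400 uM 4-MU-alpha-glucoside for 20 min at room temperature; NaOH/glycine stop, read ex 365/em 440 nm, Hill-fitted AC50.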
# [15] = qHTS Assay for Identification of Small Molecule Antagonists for NFkB Signaling Pathway (AID 895; active = well fitted inhibition curve with a large enough effect in the signal ratio, with a control signal flat, not every such curve was filed as active; the % refers to the signal ratio); settings: NFkB beta-lactamase reporter cells, FRET ratio 460/530, stimulated with 10 pM TNF alpha; series mostly up to 38.3 µM
# Method in brief: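 Beta-lactamase reporter read-out (460 and 530 nm emission ratio, 405 nm excitation, 2 hrs substrate loading RT) after 5 hr stimulation with 10 pM TNF alpha in compound-treated NFkB-bla ME-180 cells in low-serum medium.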
# [16] = target: Muscarinic acetylcholine receptor M1 (Rattus norvegicus) (UniProt P08482); assay: qHTS Assay for Antagonists of Acetylcholine Muscarinic M1 Receptor: Measurement of IP-One Response (AID 944); settings: CHO-M1 cells, IP-One HTRF, antagonist mode; series mostly up to 46.1 µM; also: nearly all actives have a fitted effect of over 75% in size
# Muscarinic acetylcholine receptor M1 (Rattus norvegicus), sequence (P08482 whole entry, looked up): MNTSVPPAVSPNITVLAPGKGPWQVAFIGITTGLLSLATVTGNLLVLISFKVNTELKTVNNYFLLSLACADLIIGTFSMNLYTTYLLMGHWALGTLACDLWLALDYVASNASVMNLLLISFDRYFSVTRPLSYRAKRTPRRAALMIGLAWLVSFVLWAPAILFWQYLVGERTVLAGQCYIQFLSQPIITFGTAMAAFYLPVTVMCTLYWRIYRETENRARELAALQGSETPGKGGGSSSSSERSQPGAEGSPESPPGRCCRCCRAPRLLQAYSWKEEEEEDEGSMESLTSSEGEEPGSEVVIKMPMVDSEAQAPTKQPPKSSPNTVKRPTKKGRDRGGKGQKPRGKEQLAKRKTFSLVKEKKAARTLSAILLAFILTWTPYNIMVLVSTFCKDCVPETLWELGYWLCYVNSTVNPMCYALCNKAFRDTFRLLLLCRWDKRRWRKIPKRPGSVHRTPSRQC
# Method in brief: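 IP1 accumulation measured via TR-FRET between d2-IP1 and Eu-cryptate anti-IP1 antibody after carbachol (200 nM, EC80) stimulation for 30 min; rat M1-transfected CHO cells received compound 10 min before agonist.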
# [17] = target: Cytochrome P450 3A4 (Homo sapiens) (UniProt P08684); assay: qHTS Assay for Activators of Cytochrome P450 3A4 (AID 885); settings: recombinant CYP3A4, Luciferin-PPXE luminescence, 60 min; series mostly up to 11.4 µM; also: nearly all actives have a fitted effect of over 65% in size
# Cytochrome P450 3A4 (Homo sapiens), sequence (P08684 whole entry, looked up): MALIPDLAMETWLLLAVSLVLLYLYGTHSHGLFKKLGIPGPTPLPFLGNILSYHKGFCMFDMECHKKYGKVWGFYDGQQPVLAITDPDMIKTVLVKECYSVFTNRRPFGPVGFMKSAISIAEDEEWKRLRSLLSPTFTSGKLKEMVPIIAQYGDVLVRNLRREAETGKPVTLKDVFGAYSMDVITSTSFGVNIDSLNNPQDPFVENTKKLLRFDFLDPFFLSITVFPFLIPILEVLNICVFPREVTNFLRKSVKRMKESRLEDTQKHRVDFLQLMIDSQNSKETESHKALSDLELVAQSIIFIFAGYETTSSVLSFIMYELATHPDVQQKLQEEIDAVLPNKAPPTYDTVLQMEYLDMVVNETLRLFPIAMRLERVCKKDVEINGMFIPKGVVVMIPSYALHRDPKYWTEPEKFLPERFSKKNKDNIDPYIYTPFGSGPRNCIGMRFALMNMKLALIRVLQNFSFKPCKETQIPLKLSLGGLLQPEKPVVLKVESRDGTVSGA
# Method in brief: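 Human CYP3A4 dealkylates Luciferin-PPXE to luciferin, which luciferase detection converts to light. Substrate was at its KM (25uM), buffer 200mM KPO4, reaction 60 min at RT.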
Structure (SMILES),"activity change, negative = inhibition [1]",Potency [2],"activity change, negative = inhibition [3]","activity, negative = inhibition [4]",Potency [5],Potency [6],Potency [7],Potency [8],outcome [9],outcome [10],outcome [11],outcome [12],outcome [13],Potency [14],Potency [15],Potency [16],Potency [17]
Nc1nc(N)c2nc(CNc3ccc(C(=O)N[C@H](CCC(=O)O)C(=O)O)cc3)cnc2n1,1.47% [at 38 µM],inactive,13.5% [at 38 µM],-0.643% [at 38 µM],> 46 µM,> 46 µM,inactive,inactive,inactive,inactive,inactive,inactive,inactive,inactive,,,
NCC[C@H]1CCC[C@H](CCN)N1,2.44% [at 38 µM],inactive,2.27% [at 38 µM],-5.59% [at 38 µM],> 46 µM,> 46 µM,inactive,inactive,inactive,inactive,inactive,inactive,inactive,inactive,inactive,inactive,
Cc1cccc(C)c1OC[C@@H](N)C(C)C,9.48% [at 38 µM],12.6 µM (active),4.41% [at 38 µM],4.92% [at 38 µM],> 46 µM,> 46 µM,inactive,inactive,inactive,,,inactive,inactive,inactive,,inactive,inactive
